The source of these data is PubChem BioAssay (NCI).

About 79,000 compounds went through this panel and 15% of them were active in at least one assay; those are over-represented in the sample as a whole. A number with no mark means an inactive call. Calls of active or inactive are those of the source. Cut-off read from the data, not from the text of the source: active = growth inhibition above about 70%; inactive = the rest.

Assay [1] is described as follows: NCI Yeast Anticancer Drug Screen. Data for the rad50 strain (AID 155).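 Note: 0% = growth of vehicle-only cultures of the same strain.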 The settings on record: S. cerevisiae rad50 strain growth inhibition, stronger effect = higher value. In outline:
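Inhibition values express reduced yeast growth in compound-treated cultures relative to vehicle-treated controls.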

Assay [2] in a line: NCI Yeast Anticancer Drug Screen. Data for the mec2-1 strain (AID 157). The settings on record: S. cerevisiae mec2-1 strain, stronger effect = higher value. In outline: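 mec2-1 yeast strain, carrying an alteration in DNA damage repair or cell cycle control, was exposed to compounds; growth inhibition was measured relative to vehicle-treated controls.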
Assay [3] can be described thus: NCI Yeast Anticancer Drug Screen. Data for the sgs1 mgt1 strain (AID 161).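 Note: 0% = growth of cultures given vehicle only.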 The settings on record: S. cerevisiae sgs1 mgt1 strain, stronger effect = higher value. The method in brief: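 Percent growth inhibition was derived by comparing compound-exposed mutant yeast with vehicle-exposed cultures. The strain carries alterations in DNA damage repair.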
A short description of assay [4]: NCI Yeast Anticancer Drug Screen. Data for the cln2 rad14 strain (AID 165).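 Note: 0% = growth equal to vehicle treated cultures.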 Conditions: S. cerevisiae cln2 rad14 strain, stronger effect = higher value. The method in brief:
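Yeast carrying cln2 and rad14 alterations (cell cycle control and DNA damage repair) were exposed to compounds. Growth inhibition was measured against vehicle-treated controls.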

The nature of assay [5]: NCI Yeast Anticancer Drug Screen. Data for the bub3 strain (AID 167). Conditions: S. cerevisiae bub3 mutant strain, stronger effect = higher value. The method in brief:
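Steps: expose the mutant yeast strain to compound; grow alongside vehicle-treated cultures; measure growth; express inhibition against the vehicle cultures.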

Assay [6] in a line: NCI Yeast Anticancer Drug Screen. Data for the mlh1 rad18 strain (AID 175). The settings on record: S. cerevisiae mlh1 rad18 strain growth inhibition, stronger effect = higher value. The method in brief:
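Growth inhibition of the yeast strain was measured after compound exposure and expressed relative to vehicle-treated controls. The strain carries defined defects in DNA damage repair.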

The mark [7] stands for this setting: at 5.0 µM (retest, dose inferred, filed as 0.5).
The mark [8] stands for this setting: at 50.0 µM (retest, dose inferred, filed as 5.0).

On to `CCC[n+]1ccnc2ccccc21`, for which the growth inhibition in assay [1] (setting [7]) is 2%; in assay [1] (setting [8]), 2%; in assay [1] (at 50.0 µM) it was 15.3%; in assay [2] (setting [7]) it was -11%; in assay [2] (setting [8]) it was -1%; in assay [2] (at 50.0 µM) it was 8.3%. In addition, the growth inhibition in assay [3] (setting [7]) was -4%; in assay [3] (setting [8]), -10%; in assay [3] (at 50.0 µM), 27.9%; in assay [4] (setting [7]), 13%; in assay [4] (setting [8]), 4%; in assay [4] (at 50.0 µM) it was 11%. Moreover, the growth inhibition in assay [5] (setting [7]) was -2%; in assay [5] (setting [8]) it was -5%; in assay [5] (at 50.0 µM), 19.6%; in assay [6] (setting [7]), -4%; in assay [6] (setting [8]), 14%; in assay [6] (at 50.0 µM), 22.9%.
`O=C(/C=C\C(=O)Nc1cccc(N(Cc2ccccc2)Cc2ccccc2)c1)Nc1cccc(N(Cc2ccccc2)Cc2ccccc2)c1`: the growth inhibition in assay [1] (setting [7]) was -5%; in assay [1] (setting [8]), 2%; in assay [1] (at 50.0 µM) it was 61.5%; in assay [2] (setting [7]), -10%; in assay [2] (setting [8]), -1%; in assay [2] (at 50.0 µM) it was 87.2% (active). The growth inhibition in assay [3] (setting [7]) is 0%; in assay [3] (setting [8]) it was 5%; in assay [3] (at 50.0 µM) it was 85.5% (active); in assay [4] (setting [7]) it was 4%; in assay [4] (setting [8]), 13%; in assay [4] (at 50.0 µM), 67%. In addition, the growth inhibition was -2% in assay [5] (setting [7]); 3% in assay [5] (setting [8]); 46.2% in assay [5] (at 50.0 µM); -3% in assay [6] (setting [7]); 3% in assay [6] (setting [8]); 82% (active) in assay [6] (at 50.0 µM).
As to `CCOC(=O)Nc1ccc(SCC2COC(Cn3ccnc3)(c3ccc(Cl)cc3Cl)O2)cc1` (stereo not given), the growth inhibition in assay [1] (setting [7]) was 89% (active); in assay [1] (setting [8]), 91% (active); in assay [1] (at 50.0 µM) it was 97% (active); in assay [2] (setting [7]) it was 72% (active); in assay [2] (setting [8]), 93% (active); in assay [2] (at 50.0 µM), 96.2% (active). For the same compound, the growth inhibition in assay [3] (setting [7]) was 84% (active); in assay [3] (setting [8]), 94% (active); in assay [3] (at 50.0 µM) it was 49.1%; in assay [4] (setting [7]) it was 60%; in assay [4] (setting [8]) it was 90% (active); in assay [4] (at 50.0 µM) it was 98% (active). For the same compound, the growth inhibition in assay [5] (setting [7]) is 91% (active); in assay [5] (setting [8]), 93% (active); in assay [5] (at 50.0 µM), 94.5% (active); in assay [6] (setting [7]), 61%; in assay [6] (setting [8]), 90% (active); in assay [6] (at 50.0 µM), 95.2% (active).
On to `CC(=O)OC1C2C3C(C=CC2[C@H]1OC(C)=O)C1C3C=CC2C1C(OC(C)=O)[C@@H]2OC(C)=O` (stereo not given in full), for which the growth inhibition in assay [1] (setting [7]) was 3%; in assay [1] (setting [8]), 14%; in assay [1] (at 50.0 µM), 18.4%; in assay [2] (setting [7]), -1%; in assay [2] (setting [8]), 21%; in assay [2] (at 50.0 µM) it was 11.8%. Moreover, the growth inhibition was -173% in assay [3] (setting [7]); 11% in assay [3] (setting [8]); 5.2% in assay [3] (at 50.0 µM); -2% in assay [4] (setting [7]); 13% in assay [4] (setting [8]); 14.3% in assay [4] (at 50.0 µM). Also, the growth inhibition is -2% in assay [5] (setting [7]); 4% in assay [5] (setting [8]); -1.9% in assay [5] (at 50.0 µM); 12% in assay [6] (setting [7]); 30% in assay [6] (setting [8]); 12.9% in assay [6] (at 50.0 µM).
`COc1nc2nc(Cl)cc(C)c2c2ccccc12` (tested in a mixture with another compound): the growth inhibition in assay [1] (setting [7]) is 33%; in assay [1] (setting [8]) it was 94% (active); in assay [1] (at 50.0 µM) it was 98.1% (active); in assay [2] (setting [7]) it was 11%; in assay [2] (setting [8]), 91% (active); in assay [2] (at 50.0 µM), 65.2%. The growth inhibition is 8% in assay [3] (setting [7]); 76% (active) in assay [3] (setting [8]); 52.1% in assay [3] (at 50.0 µM); 3% in assay [4] (setting [7]); 86% (active) in assay [4] (setting [8]); 71.8% (active) in assay [4] (at 50.0 µM). Moreover, the growth inhibition was 5% in assay [5] (setting [7]); 94% (active) in assay [5] (setting [8]); 78.5% (active) in assay [5] (at 50.0 µM); 17% in assay [6] (setting [7]); 93% (active) in assay [6] (setting [8]); 54.2% in assay [6] (at 50.0 µM).
